# KB-V1 MDR tox: qHTS assay for MDR1-selective chemotherapeutics: Primary screen using the drug-selected MDR subline cells KB-V1. KB-V1 MDR cells viability, CellTiter-Glo, 72 h. Potency, µM (doses to about 46.1 µM), hits mostly cytotoxic. 400,000 tested, 3.4% active; also: potency is read from the fitted curve at half-maximal effect; % is scaled to controls: 0 for no effect and ±100 for the full control effect; nearly all actives have a fitted effect of over 60% in size
#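 In this primary screen, KB-V1 cells overexpressing P-gp are incubated with library compounds (lowest to highest concentration) for 72 h at 37 degrees C before a luminescent ATP viability read.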
# MCF10A rereplic: A quantitative high throughput screen for small molecules that induce DNA re-replication in MCF 10a normal breast cells; MCF 10A DNA re-replication, Hoechst nuclear intensity, 48 h; AID 624296, 2012; Potency, µM (highest dose often 46.1 µM), for the others: at the highest dose activity, positive = re-replication, most hits filed as activators; 350,000 tested, 2.9% active; also: potency is read from the fitted curve at half-maximal effect; % of control where 0% means no effect; nearly all actives have a fitted effect of over 50% in size
# SW480 rerep: A quantitative high throughput screen for small molecules that induce DNA re-replication in SW480 colon adenocarcinoma cells; 340,000 tested, 1.8% active; Potency, µM (series often up to 46.1 µM), inactives show top-dose re-replication activation, most hits filed as activators; SW480 DNA re-replication, Hoechst DNA content imaging, 48 h; also: potency is read from the fitted curve at half-maximal effect; % of control where 0% means no effect; nearly all actives have a fitted effect of over 55% in size
#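 Image-based DNA-content assay: after two days of treatment, nuclei were labelled with the DNA dye Hoechst and imaged, and hits were compounds raising the count of nuclei showing high fluorescence intensity.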
# KCNH2 3.1 block: qHTS for Inhibitors of KCHN2 3.1: Mutant qHTS; 340,000 tested, 0.95% active; activity change, % (tested at about 1.8 µM); AID 720553, 2013; U2OS KCNH2 3.1, thallium flux FluxOr; hits give low values;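 active = maximum activity change below -70%; inconclusive = maximum activity change from -70% to -50%; inactive = maximum activity change above -50%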;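 also: thallium influx rate constant from kinetic fluorescence after stimulation buffer; % is scaled to controls: 0 for no effect and ±100 for the full control effect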
#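 Thallium flux via FluxOr fluorescence (Red40 quencher, 45 min loading) in U2OS cells virally expressing the KCNH2 3.1 isoform (1.77 x 10^8 /mL virus, overnight at 37 C). Rate constants from 2-min kinetic reads post-stimulation, normalised to positive and negative controls.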
# KB-3-1 tox: qHTS assay for MDR1-selective chemotherapeutics: Primary screen using the parental adenocarcinoma cell KB-3-1. KB-3-1 viability, CellTiter-Glo ATP luminescence, 72 h. Potency, µM (top dose mostly 46.1 µM), actives largely listed as cytotoxic. 400,000 tested, 1.4% active. AID 1347075, 2019; also: potency is read from the fitted curve at half-maximal effect; % is scaled to controls: 0 for no effect and ±100 for the full control effect; nearly all actives have a fitted effect of over 60% in size
#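 Parental KB-3-1 adenocarcinoma cells in phenol-red-free DMEM with 10% FBS were pin-treated with compounds at several concentrations, incubated 72 h at 37 °C, and viability read by CellTiter-Glo luminescence; concentration-effect curves were fitted after normalization.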
# KCNH2 WT inh: qHTS for Inhibitors of KCHN2 3.1: Wildtype qHTS | 340,000 tested, 0.37% active | Voltage-gated inwardly rectifying potassium channel KCNH2 (Homo sapiens), Q12809 | U2OS, BacMam KCNH2, thallium flux FluxOr; hits give low values | activity change, % at 1.84 µM;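 active = maximum activity change below -70%; inconclusive = maximum activity change between -70% and -50%; inactive = maximum activity change above -50%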; also: % is scaled to controls: 0 for no effect and ±100 for the full control effect
#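 U2OS cells transduced with wild-type KCNH2 virus are loaded with FluxOr dye for 45 min, and thallium flux is measured in kinetic reads before and after stimulation buffer. Rate constants are normalized to DMSO controls.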
# Active calls of the source: *; i = inactive; ? = inconclusive; . = no result given. Shown are actives, neighbours in structure and some others; about 7.6% of the full set was active somewhere. Unless noted, calls follow the shape of the dose curve; as a rule, active = well fitted curve in the direction sought with a large enough effect; inconclusive = small, poorly fitted or top-dose-only effect, or another doubt; inactive = no such curve, though single readings can be large; an effect the other way counts as inactive or inconclusive.
SMILES,KB-V1 MDR tox,MCF10A rereplic,SW480 rerep,KCNH2 3.1 block,KB-3-1 tox,KCNH2 WT inh
CCCCOc1ccccc1C1CC(=O)NC2=C1C(=O)CCC2 (centres undefined),?,4.1µM*,?,-4,?,2
NC(=O)c1ccc(S(=O)(=O)N2CCSCC2)cc1,i,5%,4%,-16,i,1
CC(C)OC(=O)/C(=C/c1ccc(Br)cc1)NC(=O)c1ccco1,16µM*,3%,-61%,14,i,8
Cc1ccc(S(=O)(=O)NCC(=O)OC(C)C(=O)NCc2ccc3c(c2)OCO3)cc1 (centres undefined),i,8%,-5%,3,i,1
COc1ccccc1C(=O)Nc1cc(-c2ccc(C)cc2)no1,i,-2%,-6%,-4,i,-6
CNC(=O)c1sc(N2N=C3/C(=C/c4ccccc4)CCCC3C2c2ccccc2)nc1C (centres undefined),i,?,7.1µM*,7,?,-25
COc1ccc(OC)c2sc(N3CCN(C(=O)c4ccc5ncsc5c4)CC3)nc12,i,-6%,-524%,1,i,-3
CC(=O)N1Cc2cc(C(=O)NCC(F)(F)F)nc(-c3cccc(-c4cc5ccccc5o4)c3)c2[C@@H]1CCO,23µM*,.,.,.,?,.
N#C/C(=N\Nc1cccc(C(F)(F)F)c1)C(=O)c1ccsc1,3.3µM*,?,-15%,10,16µM*,-10
Cc1ccc(NC(=S)NCCN(C2CCCCC2)C2CCCC2)cc1,i,2%,?,-73*,i,1
Cc1[nH]c2ccccc2c1C(=O)C(=O)N1CCN(c2cccc(Cl)c2)CC1,i,21µM*,?,-1,?,-28
O=C(CN1C(=O)NC2(CCCCCCC2)C1=O)Nc1c(Cl)cccc1Cl,i,-1%,-5%,0,i,-10
O=C(CSc1nc(-c2ccccc2)c(-c2ccccc2)o1)Nc1nnc(-c2ccccc2)s1,7.3µM*,0%,-10%,-6,i,-3
O=C(c1ccoc1)N1CCN(c2cc(-c3ccccc3)nc3cc(-c4ccccc4)nn23)CC1,?,.,.,-38,16µM*,1
COc1ccc(CNC(=O)c2cc3cccc4c3n2CC(C)S4)cc1OC (centres undefined),i,.,.,.,i,.
CS(=O)(=O)N(CC(=O)Nc1ccccc1-c1ccccc1)c1ccccc1,i,?,-1%,10,i,-4
COc1cc(OC)c(NC(=O)C2CCCN(c3ncnc4c3nc3n4CCCCC3)C2)cc1Cl (centres undefined),i,.,.,.,i,.
CC(Sc1nnc(CN2CCCC2)n1Cc1ccccc1)C(=O)Nc1ccc(F)c(F)c1F (centres undefined),1µM*,25%,-3%,-3,i,18
CCOC(=O)c1c(NC(=O)c2ccc(OC)cc2)sc2c1CCCCC2,i,.,.,.,i,.
COC(=O)c1ccc(NC(=O)c2nc(S(=O)(=O)Cc3ccccc3F)ncc2Cl)cc1,i,.,.,.,?,.
O=c1cc(-c2ccccc2)[nH]c2ccccc12,?,1.3µM*,?,-2,0.65µM*,0
CCOc1cccc2cc(C(=O)NCc3ccccc3Cl)c(=O)oc12,i,?,-22%,15,i,0
N#Cc1ccc(-c2ccccc2)nc1SCC(=O)c1cc2ccccc2oc1=O,i,5µM*,?,4,i,-2
Clc1ccc(-c2noc(CSc3nnc(-c4ccncc4)n3-c3ccccc3)n2)cc1,2.6µM*,?,?,-17,i,6
Cc1ccc(NC(=S)N2CCN(c3ccccn3)CC2)cc1C,i,0%,-20%,11,i,4
SMILES,KB-V1 MDR tox,MCF10A rereplic,SW480 rerep,KCNH2 3.1 block,KB-3-1 tox,KCNH2 WT inh
COc1ccc(C2c3ccc4ccccc4c3Oc3ncn(CCN4CCOCC4)c(=N)c32)cc1 (centres undefined),?,2%,23µM*,?,?,-40
O=C(Nc1nc(-c2cccs2)cs1)c1ccc(Cl)cc1,21µM*,?,0%,-12,?,-4
O=C(c1ccccc1Cl)N1CCC(N2CCC(C(=O)N3CCCC3)CC2)CC1,i,14%,1%,-87*,i,-10
COc1ccc(CCNC(=O)C2CC(c3ccc(C(F)(F)F)cc3)=NO2)cc1 (centres undefined),i,-6%,-8%,-35,i,-3
COc1cc(-c2noc(C)c2C(=O)NCCc2c[nH]c3ccccc23)cc(OC)c1OC,?,?,-4%,10,i,-5
CCCCN(CCCC)S(=O)(=O)c1ccc(C(=O)Nc2nnc(CSC)o2)cc1,?,10µM*,?,.,?,-28
COc1ccccc1C(=O)N/C(=C/c1ccc(Br)cc1)C(=O)NCCCn1ccnc1,i,14%,-10%,-99*,i,-125*
Cc1ccc(/C=C2\CCC3=C2OC(N)=C(C#N)C3c2ccc(C)cc2)cc1 (centres undefined),i,2.9µM*,11µM*,-23,i,?
O=C(NCC1CCCO1)c1ccc2c(=O)n(Cc3ccc(Cl)cc3)c(=S)[nH]c2c1 (centres undefined),i,-1%,-10%,-2,i,8
CCOc1ccc2nc(/N=C/c3c(C)[nH]n(-c4ccc(C)cc4)c3=O)sc2c1,10µM*,-13%,-74%,2,12µM*,-5
Cc1ccc(S(=O)(=O)c2nc(Nc3ccccc3N3CCOCC3)sc2Cl)cc1,10µM*,13%,5%,-10,i,-9
Cn1c(CN2CCCC2)nc2cc(NC(=O)Nc3ccccc3)ccc21,i,-4%,1%,23,i,9
Cc1ccc(CNC(=O)c2ccc3c(O)c(S(=O)(=O)c4ccccc4)c(=O)[nH]c3c2)cc1,?,.,.,.,i,.
OC[C@@H]1[C@@H](c2ccccc2)C(c2ccc(F)cc2)=NN1c1ccccc1,i,?,21µM*,-15,?,-22
CCc1cccc(NC(=O)Cn2c(=O)n(-c3ccccc3C)c(=O)c3c2c2cc(C)ccc2n3C)c1,i,.,.,.,i,.
COc1ccc(F)cc1C(=O)C1CCCN(Cc2cn(C)c3ccccc23)C1 (centres undefined),i,9.2µM*,15µM*,-18,i,26

# Screens as filed in PubChem BioAssay.
